Hit rate of the full screen: of about 310,000 compounds, about 1,000 (0.32%) were called active. The list is a sample of the results. Entries with a potency or affinity are not part of this list. Unmarked numbers belong to inactive results. The rule behind the calls is not given here.
assay: Inhibition of PhoP regulon, Salmonella typhi GFP reporter cells, confirmation, 4 h (AID 1850); details: Salmonella Typhi PhoP-promoter GFP reporter, fluorescence, at 50 µM, stronger effect = higher value;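 note: 0% = induced wells with vehicle and 100% = uninduced wells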

SMILES | inhibition [%]
COc1ccc(NC(=O)CN2C(=O)c3cccc4cccc2c34)cc1OC | -7.56
O=C(Cn1cc(C(F)(F)F)cc(Cl)c1=O)NCc1ccc(Cl)cc1 | -1.19
CCCCOC(=O)c1ccc(-c2ccc(/C=N/NC(=S)NCC)o2)cc1 | -7.32
O=[N+]([O-])c1ccc(/C([O-])=C(/C(=S)NCc2ccco2)[n+]2ccccc2)cc1 | 13.8
O=C(NC1CCN(Cc2ccccc2)CC1)C1CCN(S(=O)(=O)c2ccccc2)CC1 | 5.66
Clc1ccc(-c2csc(N3CCc4ccccc4C3)n2)cc1 | 5.55
CC(C)CN=CC1=C(O)c2ccccc2C1=O | 5.42
CC(C)(C)CN1CCN(Cc2cc3ccccc3[nH]2)CC1CCO (stereo unspecified) | 2.46
Cc1cc(C)n(C(=O)Cn2nc([N+](=O)[O-])cc2C)n1 | -5.88
O=C1CSC(c2cccc([N+](=O)[O-])c2)N1c1ccccc1 (stereo unspecified) | 0.65
Clc1ccccc1OCCCCN1CCCCC1 | -2.94
CN1CCCC(CC2Oc3ccccc3Sc3ccccc32)C1 (stereo unspecified) | 11.3
OCCC1CN(Cc2cccc3c2OCO3)CCN1C1CCCCC1 (stereo unspecified) | -4.26
Cc1ccc(S(=O)(=O)N(C)C(=O)NC(=O)NS(=O)(=O)c2ccccc2)cc1 | -5.97
CCC(=O)/C=C1\Sc2ccc(OC)cc2N1CCO | -12.9
CCC(/C=C1\Sc2ccc(OC)cc2N1CC)=C\c1sc2ccc(OC)cc2[n+]1CCCS(=O)(=O)[O-] | -7.82
COc1ccc(/C=N/Nc2nc(C)cc(-c3ccccc3)n2)cc1OC | -1.16
COc1ccc(-c2ccc(=O)n(Cc3cccc(Cl)c3)n2)cc1 | -10.8
CCC(=O)Nc1ccc(N/C(N)=N/c2nc(C)cc(C)n2)cc1 | -8.68
Cc1cc(C)nc(/N=C(\N)Nc2cc([N+](=O)[O-])ccc2C)n1 | -1.74
COc1ccc(C)cc1N/C(N)=N/c1nc(C)cc(C)n1 | -5.2
Cc1ccc(N/C(N)=N/c2nc(C)cc(C)n2)cc1 | -9.13
O=C(NCCF)C1Nc2ccc(OC(F)(F)F)cc2C2C=CCC12 (stereo unspecified) | 9.88
C=CCN(C(=O)c1csnn1)C(C(=O)NCc1ccccc1)c1c(F)cccc1Cl (stereo unspecified) | -1.14
CN(CC(=O)N1CCN(c2cccc(Cl)c2)CC1)S(=O)(=O)c1cccs1 | 2.82
CCOC(=O)C(C)NC(=O)CCc1nnc2ccc(N3CCCCC3)nn12 (stereo unspecified) | 1.43
